Laboratory results published in PubChem BioAssay (EPA / NIEHS).
Activity calls are given as the source filed them. Rule for the calls: active = hit-call score of the fitted dose curve at least 0.9, where 1 is the maximum; inactive = score below 0.9.

read-out: not listed separately; experiment: BSK_LPS_SRB: Viability Assessment in the BioMAP Diversity Plus: LPS Assay (AID 2283079); settings: primary human HUVEC with PBMC;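 note: total protein by sulforhodamine B absorbance as a cytotoxicity measure; measured one day after compound addition; fitted in both directions against DMSO so loss or gain of signal counts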
Procedure, shortened: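 HUVEC + PBMC co-culture, LPS-stimulated; compound 24 h. 10% TCA fix, 0.1% SRB stain, A560. Bidirectional fit vs DMSO.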

Sequence of Tumor necrosis factor (Homo sapiens) (P01375 whole entry, looked up): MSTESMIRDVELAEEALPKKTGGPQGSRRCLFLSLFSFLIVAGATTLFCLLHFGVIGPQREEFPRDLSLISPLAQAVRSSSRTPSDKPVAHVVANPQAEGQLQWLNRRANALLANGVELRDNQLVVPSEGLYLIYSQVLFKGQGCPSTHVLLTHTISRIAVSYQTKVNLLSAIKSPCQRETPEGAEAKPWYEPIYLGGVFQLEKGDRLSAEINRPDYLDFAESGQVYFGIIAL

**Q.** With `CCCCCCCCCCCC#N` as the compound, how does the outcome read?
**A.** inactive

**Q.** With `CC(C)CCCCCCCOC(=O)c1ccccc1C(=O)OCCCCCCCC(C)C` as the compound, how does the outcome read?
**A.** inactive

**Q.** With `O=[N+]([O-])C=Cc1ccccc1` as the compound, how does the AC50 read?
**A.** 11 µM (active)

**Q.** For `O=[N+]([O-])c1ccc(Cl)cc1`, which outcome is on record?
**A.** inactive

**Q.** Which outcome does the source give for `Nc1ccc(-c2ccc(N)c(N)c2)cc1N` here?
**A.** inactive

read-out: Interleukin-1 alpha (IL1a), IL1A (gene 3552); experiment: BSK_LPS_IL1a: BioMAP Diversity Plus: LPS Assay for Interleukin-1 alpha (IL1a) Biomarker Activity (AID 2283080); settings: primary human HUVEC with PBMC; actives raise or lower the signal
Procedure, shortened: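 HUVEC/PBMC co-culture, LPS system; 24 h after dosing; IL-1a by ELISA; gain or loss of signal fitted bidirectionally vs DMSO baseline.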

**Q.** With `CCCCCCCCCCCC#N` as the compound, how does the AC50 read?
**A.** 32.4 µM (active)

**Q.** With `CC(C)CCCCCCCOC(=O)c1ccccc1C(=O)OCCCCCCCC(C)C` as the compound, how does the outcome read?
**A.** inactive

**Q.** For `O=[N+]([O-])C=Cc1ccccc1`, which AC50 is on record?
**A.** 8.05 µM (active)

**Q.** Which outcome does the source give for `O=[N+]([O-])c1ccc(Cl)cc1` here?
**A.** inactive

**Q.** For `Nc1ccc(-c2ccc(N)c(N)c2)cc1N`, which outcome is on record?
**A.** inactive

read-out: Monocyte Chemoattractant Protein-1 (MCP1), CCL2 (gene 6347); experiment: BSK_LPS_MCP1: BioMAP Diversity Plus: LPS Assay for Monocyte Chemoattractant Protein-1 (MCP1) Biomarker Activity (AID 2283081); settings: primary human HUVEC with PBMC; actives raise or lower the signal;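 for AC50: secreted MCP-1 protein quantified by ELISA in culture supernatant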
Procedure, shortened: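 ELISA read-out of MCP-1 after 24 h chemical dosing of a human umbilical vein endothelial cell/peripheral blood mononuclear cell co-culture stimulated with LPS. Gain or loss of signal fitted relative to DMSO controls.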

**Q.** For `CCCCCCCCCCCC#N`, which outcome is on record?
**A.** inactive

**Q.** For `CC(C)CCCCCCCOC(=O)c1ccccc1C(=O)OCCCCCCCC(C)C`, which outcome is on record?
**A.** inactive

**Q.** For `O=[N+]([O-])C=Cc1ccccc1`, which AC50 is on record?
**A.** 10.3 µM (active)

**Q.** Which outcome does the source give for `O=[N+]([O-])c1ccc(Cl)cc1` here?
**A.** inactive

**Q.** Which outcome does the source give for `Nc1ccc(-c2ccc(N)c(N)c2)cc1N` here?
**A.** inactive

read-out: not listed separately; experiment: BSK_LPS_PGE2: BioMAP Diversity Plus: LPS Assay for Prostaglandin E2 (PGE2) Biomarker Activity (AID 2283082); settings: primary human HUVEC with PBMC; actives raise or lower the signal;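 for AC50: secreted prostaglandin E2 measured by ELISA in LPS-stimulated co-culture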
Procedure, shortened: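 ELISA read-out of PGE2 from human umbilical vein endothelial cells co-cultured with peripheral blood mononuclear cells under LPS, 24 h post-dose. Gain or loss of signal scored relative to DMSO baseline.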

**Q.** For `CCCCCCCCCCCC#N`, which AC50 is on record?
**A.** 32 µM (active)

**Q.** With `CC(C)CCCCCCCOC(=O)c1ccccc1C(=O)OCCCCCCCC(C)C` as the compound, how does the outcome read?
**A.** inactive

**Q.** For `O=[N+]([O-])C=Cc1ccccc1`, which AC50 is on record?
**A.** 5.81 µM (active)

**Q.** For `O=[N+]([O-])c1ccc(Cl)cc1`, which outcome is on record?
**A.** inactive

**Q.** With `Nc1ccc(-c2ccc(N)c(N)c2)cc1N` as the compound, how does the outcome read?
**A.** inactive

read-out: Macrophage colony-stimulating factor (MCSF), CSF1 (gene 1435); experiment: BSK_LPS_MCSF: BioMAP Diversity Plus: LPS Assay for Macrophage colony-stimulating factor (MCSF) Biomarker Activity (AID 2283083); settings: primary human HUVEC with PBMC; actives raise or lower the signal
Procedure, shortened: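 HUVEC + PBMC co-culture (human primary), 24 h post-dose; M-CSF by ELISA; gain/loss of signal fitted bidirectionally vs DMSO baseline.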

**Q.** For `CCCCCCCCCCCC#N`, which AC50 is on record?
**A.** 38 µM (active)

**Q.** Which outcome does the source give for `CC(C)CCCCCCCOC(=O)c1ccccc1C(=O)OCCCCCCCC(C)C` here?
**A.** inactive

**Q.** For `O=[N+]([O-])C=Cc1ccccc1`, which AC50 is on record?
**A.** 10.8 µM (active)

**Q.** With `O=[N+]([O-])c1ccc(Cl)cc1` as the compound, how does the outcome read?
**A.** inactive

**Q.** For `Nc1ccc(-c2ccc(N)c(N)c2)cc1N`, which outcome is on record?
**A.** inactive

read-out: Tissue Factor, F3 (gene 2152); experiment: BSK_LPS_TissueFactor: BioMAP Diversity Plus: LPS Assay for Tissue Factor Biomarker Activity (AID 2283084); settings: primary human HUVEC with PBMC; actives raise or lower the signal
Procedure, shortened: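 HUVEC/PBMC co-culture, LPS-activated; CD142 ELISA read 24 h post-dose; bidirectional curve fit vs DMSO negative control.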

**Q.** For `CCCCCCCCCCCC#N`, which AC50 is on record?
**A.** 24.1 µM (active)

**Q.** Which outcome does the source give for `CC(C)CCCCCCCOC(=O)c1ccccc1C(=O)OCCCCCCCC(C)C` here?
**A.** inactive

**Q.** For `O=[N+]([O-])C=Cc1ccccc1`, which AC50 is on record?
**A.** 10.7 µM (active)

**Q.** For `O=[N+]([O-])c1ccc(Cl)cc1`, which outcome is on record?
**A.** inactive

**Q.** With `Nc1ccc(-c2ccc(N)c(N)c2)cc1N` as the compound, how does the outcome read?
**A.** inactive

read-out: Tumor necrosis factor (Homo sapiens) (UniProt P01375); experiment: BSK_LPS_TNFa: BioMAP Diversity Plus: LPS Assay for Tumour Necrosis Factor alpha (TNFa) Biomarker Activity (AID 2283085); settings: primary human HUVEC with PBMC; actives raise or lower the signal;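 for AC50: TNFa protein level quantified by ELISA in the co-culture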
Procedure, shortened: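 HUVEC/PBMC co-culture, LPS-stimulated; 24 h post-dose; TNFa by ELISA; gain or loss of signal fitted bidirectionally vs DMSO baseline.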

**Q.** With `CCCCCCCCCCCC#N` as the compound, how does the AC50 read?
**A.** 36.4 µM (active)

**Q.** Which outcome does the source give for `CC(C)CCCCCCCOC(=O)c1ccccc1C(=O)OCCCCCCCC(C)C` here?
**A.** inactive

**Q.** For `O=[N+]([O-])C=Cc1ccccc1`, which AC50 is on record?
**A.** 9.91 µM (active)

**Q.** Which outcome does the source give for `O=[N+]([O-])c1ccc(Cl)cc1` here?
**A.** inactive

**Q.** Which outcome does the source give for `Nc1ccc(-c2ccc(N)c(N)c2)cc1N` here?
**A.** inactive
